# High-throughput results as filed in PubChem.
# Rows were chosen to be rich in hits. Some 12% of all compounds tested hit in one or more screens of this group.
# HP1b binding inh – HP1-beta chromodomain-methylated histone interaction inhibition; Potency, µM (titrated, usually from 114 µM), without a hit: top-dose activity change, negative = inhibition, actives largely listed as inhibitors; AlphaScreen HP1-beta / biotin-H3K9me3 peptide binding; 390,000 tested, 0.56% active; P83916; note: potency is the fitted concentration of half-maximal effect; nearly all actives have a fitted effect of over 70% in size
# Target sequence (P83916 whole entry, looked up): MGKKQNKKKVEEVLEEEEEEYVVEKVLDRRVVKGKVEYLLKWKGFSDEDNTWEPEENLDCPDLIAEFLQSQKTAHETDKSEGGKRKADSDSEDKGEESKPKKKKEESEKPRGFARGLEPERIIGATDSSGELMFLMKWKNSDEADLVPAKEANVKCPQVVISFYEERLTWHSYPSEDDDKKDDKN
#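 HP1-beta protein (50 nM final) preincubated 30 min at room temperature with biotinylated H3(1-18)K9me3 peptide (50 nM) in PBS pH 7.4, 0.01% Tween-20, then compound added for 30 min. AlphaScreen streptavidin donor/nickel chelate acceptor beads (10 ug/mL final), 30 min dark, luminescence read.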
# G9a inh – inhibitors of human histone lysine methyltransferase G9a. 350,000 tested, 8.8% active. G9a H3K9 monomethylation, AlphaScreen, 2 h. Potency, µM (titrated, usually from 102 µM), for the others: at the highest dose activity, negative = inhibition, actives largely listed as inhibitors. Q96KQ7; note: potency is the fitted concentration of half-maximal effect; % is set by controls: 0 for no effect and ±100 for the full control effect; nearly all actives have a fitted effect of over 75% in size
# Target sequence (Q96KQ7 913-1193 limits assumed): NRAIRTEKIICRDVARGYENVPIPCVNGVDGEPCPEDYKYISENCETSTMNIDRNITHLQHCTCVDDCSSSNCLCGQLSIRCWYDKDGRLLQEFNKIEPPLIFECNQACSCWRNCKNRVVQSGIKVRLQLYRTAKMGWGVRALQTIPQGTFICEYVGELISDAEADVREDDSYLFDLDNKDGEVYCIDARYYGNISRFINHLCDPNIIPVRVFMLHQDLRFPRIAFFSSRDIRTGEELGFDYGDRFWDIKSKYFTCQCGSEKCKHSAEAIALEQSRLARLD
#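 Using a bead-based AlphaScreen, monomethylated H3K9 product from 2 h room-temperature reactions (G9a 20 nM, peptide 500 nM, SAM 20 uM) was detected with 0.5 ug/mL rabbit anti-H3K9me1 antibody.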
# BAZ2B block – blocks human BAZ2B; 360,000 tested, 4.4% active; Potency, µM (series often up to 114 µM), without a hit: at the highest dose activity change, negative = inhibition, actives largely listed as inhibitors; Q9UIF8; AlphaScreen BAZ2B-H3K14Ac peptide displacement; note: potency is the fitted concentration of half-maximal effect; % is set by controls: 0 for no effect and ±100 for the full control effect; nearly all actives have a fitted effect of over 60% in size
#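 Protein-peptide AlphaScreen: BAZ2B 50 nM, b-H3K14Ac 50 nM, 1x PBS pH 7.4 + 0.01% Tween-20. Preincubation 30 min RT; cpd 30 min RT (top 110 uM); beads 20 min RT, light-protected.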
# JMJD2A Tudor inh – JMJD2A Tudor domain (human) inhibition; O75164; AlphaScreen JMJD2A-Tudor / H3K4me3 peptide binding; Potency, µM (highest dose often 114 µM), inactives show at the top dose activity change, negative = inhibition, actives largely listed as inhibitors; 390,000 tested, 4.4% active; note: potency is the fitted concentration of half-maximal effect; % is set by controls: 0 for no effect and ±100 for the full control effect; nearly all actives have a fitted effect of over 50% in size
# PLK1 PBD block – blocks phosphopeptide binding to human PLK1 polo-box domain; P53350; 360,000 tested, 2.8% active; Potency, µM, inactives show max response, negative = inhibition, usual class: inhibitors; Plk1 PBD binding of FITC phosphopeptide, fluorescence polarization; note: potency is the fitted concentration of half-maximal effect; series mostly up to about 57 µM; % is set by controls: 0 for no effect and ±100 for the full control effect; nearly all actives have a fitted effect of over 65% in size
# PI5P4Ka inh – inhibitors of human PI5P4K alpha | max response, % | PI5P4Kalpha enzyme, ADP-Glo luminescence, 60 min; active compounds read low | AID 652105 | 330,000 tested, 1.2% active; active = max response of -50% or lower; inconclusive = between -30% and -50%; inactive = -30% or higher; note: value at the top dose of about 77 µM; % is set by controls: 0 for no effect and ±100 for the full control effect
#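 Quantitative HTS of the MLSMR library against PI5P4Kalpha with substrate. ATP added last at 5 microM final; room temperature, 60 minutes. Remaining ATP depleted, ADP converted and read as luminescence.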
# * hit, by the source's call; ? = inconclusive; / = not tested or not shown; ! = not confirmed by another sample; [ ] = remark or other dose. Unless noted, calls come from the whole dose curve; as a rule, active = well fitted curve in the direction sought with a large enough effect; inconclusive = small, poorly fitted or top-dose-only effect, or another doubt; inactive = no such curve, though single readings can be large; an effect the other way counts as inactive or inconclusive.
SMILES,HP1b binding inh,G9a inh,BAZ2B block,JMJD2A Tudor inh,PLK1 PBD block,PI5P4Ka inh
CCC(C)NCCOCCOc1ccc(C)cc1OC (configuration not stated),?,11µM*,?,20µM*,-1%,2
COc1ccc(N2CCN(C(=O)c3cc4c(s3)-c3ccccc3OC4)CC2)cc1,31%,10%,9%,-6%,-16%,4
Cc1cc(C)c(S(=O)(=O)Nc2ccc[nH]c2=O)c(C)c1,21%,8.9µM*,1%,-18%,1%,23
O=C(Nc1nnc(-c2ccc3c(c2)CCCC3)o1)C1CCCCC1,44%,2%,-1%,-12%,2%,7
Cc1cc(OCC(=O)NNC(=O)c2cccnc2)cc(C)c1Cl,81%,-4%[0.501 µM],?,-27%,-12%,1
Cc1ccc(C)c2c(N)c3c(nc12)CCCCC3 (tested in a mixture with another compound),31%,45µM*,-4%,-4%,-8%,5
Cc1ccc(-c2nn3c(=O)cc(CN4CCN(C(=O)Nc5cc(Cl)ccc5C)CC4)nc3s2)cc1,17%[57 µM],5%[59 µM],12%,-15%,/,/
Fc1cccc(NC(=S)NNc2c3ccccc3nc3ccccc23)c1,?,16µM*,7.1µM*,?,-1%,?
O=C(Nc1nc2cc3c(cc2s1)OCCO3)c1cccs1,76%,15%,5%,7%[11.4 µM],-18%,-22
COc1ccc(C(C)(C)C)cc1NC(=O)COC(=O)C1=NNC(=O)CC1,44%,6%[12.7 µM],-5%,-2%,-2%,-2
CCOC(=O)C1CCN(S(=O)(=O)c2ccccc2[N+](=O)[O-])CC1,28%,/,/,-17%,-7%,-1
CC(=O)N1c2ccc(S(=O)(=O)NCC3CCC(C(=O)NC4CCCCC4C)CC3)cc2CC1C (configuration not stated),17%,8%,-4%,?,27µM*,-1
COc1ccc(S(=O)(=O)NCC(=O)Nc2ccc3c(c2)OCCO3)cc1OC,37%,50µM*,17%,-11%,-23%,2
COc1cccc(-n2c(CN3CCN(c4ccccc4)CC3)nc3ccc([N+](=O)[O-])cc3c2=O)c1,-8%,20µM*,?,?,-11%,1
CCCCCC(=O)OC(CN1CCCCCC1)CN1CCCC1=O (configuration not stated),30%,/,2%,-25%,-1%,1
CCN(CC)S(=O)(=O)c1cccc(NC(=O)COC(=O)/C=C/c2ccco2)c1,5%,16µM*,50µM*,-15%,-6%,-11
COc1cc(C#Cc2c(-c3cncn3C)n(C)c3ccc(-c4cnc(OC)nc4)cc23)cc(OC)c1,7%,7%[0.501 µM],50µM*,?,-10%,11
COc1cccc(CNC(=O)CSC2=Nc3ccccc3N=C(c3ccc(F)cc3)C2)c1,5%[57 µM],0%[59 µM],-8%,-14%,/,/
COC(=O)c1ccc(NC(=O)c2cc3sccc3n2C)cc1,4%,71µM*,?,-33%,-4%,/
CCCCOC(=O)c1sc2nc(N3CCOCC3)c3c(c2c1N)CC(C)(C)OC3,27%,-13%[12.7 µM],4%,-12%,-5%,2
COc1ccc(C2=Nc3ccccc3N(C(=O)c3cccnc3)C2C(=O)NC(C)(C)C)cc1 (configuration not stated),/,/,/,/,-15%,-8
Nc1ccc(Nc2ccccc2)c(S(=O)(=O)O)c1,-2%[57 µM],45µM*,56µM*,?,-28%,-25
CCn1c(/C=C/N(C(C)=O)c2ccccc2)[n+](CC)c2ccc(Cl)cc21,10%,79µM*,?,-10%,1%,-5
COc1ccc(C(=O)NC(=S)NNC(=O)c2ccc(NC(=O)C(C)C)cc2)cc1,-28%,4.5µM*,3%,?,?,?
CNc1nc(NCc2ccc(C)cc2C)c2sccc2n1,/,/,/,/,-14%,-5
SMILES,HP1b binding inh,G9a inh,BAZ2B block,JMJD2A Tudor inh,PLK1 PBD block,PI5P4Ka inh
COc1ccc(Cc2c(-c3ccc(OC)c(OC)c3)nc3cc(C)c(Br)c(C)n23)c(C)c1,/,/,/,/,3%,22
COc1cccc(NC(=O)c2oc3ccccc3c2NC(=O)Cc2cccc(C)c2)c1,51%,6%[59 µM],-9%,-13%,/,/
CCOc1ccc(C(=O)c2cn(CC(=O)Nc3cccc(OC)c3)c3cc4c(cc3c2=O)OCCO4)cc1,40%,17%[59 µM],1%,-29%,/,/
O=C(Nc1ccc(Br)cc1)N1CCCCCCC1,13%,-29%,-3%,6%,-18%,2
O=C(O)c1ccc2cccnc2c1O,3%,/,25µM*,10µM*,-14%,-17
COc1cccc(/C=C2\SC(=S)N(CCCC(=O)N3CCCCC3)C2=O)c1,?,25µM*,11µM*,40µM*,1%,0
CC(=O)Nc1ccc2sn(-c3ccccc3)c(=O)c2c1,/,/,/,/,3.4µM*,-82*
O=C(O)c1cc2ccc(O)cc2oc1=O,/,/,/,/,-8%,-3
Cc1ccc2c(c1)c1c3n2CCN(CC(O)CNC(C)C)C3CCC1 (configuration not stated),0%,?,?,?,-5%,-4
O=C(CCN1C(=O)/C(=C/c2ccccc2)SC1=S)Nc1cccnc1,-8%,-6%,4%,-1%,-5%,-6
CCc1cc(C=NC2CCCCC2)c(O)s1,-10%,13µM*,-31%,-35%[57.1 µM],-14%,0
Cc1cc2nc3c(=O)n(CCc4ccccc4)c(=O)[nH]c3nc2cc1N,14%,-4%,-12%,-19%,2.7µM*,-86*
COc1ccc(CCNC(=O)c2c(C)oc3ncn(CC(C)C)c(=O)c23)c(OC)c1,24%,-6%[59 µM],3%[57.1 µM],-15%,/,/
COc1ccc(C2NC(C(=O)O)Cc3c2[nH]c2ccccc32)cc1OC (configuration not stated),?,?,3%,3.2µM*,-7%,6
CSc1ncnc2c1ncn2CCCNCCCc1ccccc1,/,/,/,/,-8%,-2
CC(C)N1CSC(=S)N(Cc2ccccc2)C1,9%,32µM*,-10%,-14%,?,3
Cc1ccc(N(C)S(=O)(=O)c2nnc(NC(=O)c3ccco3)s2)cc1,53%,4µM*!,?,?,-17%,-5
O=C(CNC(=O)c1cccc2ccccc12)OC(C(=O)Nc1cc(C(F)(F)F)ccc1Cl)c1ccccc1 (configuration not stated),/,/,/,-10%,/,/
